Compounds without any hit were thinned out: in the full panel of roughly 79,000, 15% have a hit. Calls of active or inactive are those of the source. Cut-off read from the data, not from the text of the source: active = growth inhibition above about 70%; inactive = the rest.
Legend:
[1] = NCI Yeast Anticancer Drug Screen. Data for the rad52 strain (AID 147);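 note: 0% = growth of vehicle-treated control cultures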; details: S. cerevisiae rad52 mutant growth inhibition, stronger effect = higher value
Summary of the method: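 Screen used a yeast mutant impaired in DNA repair. After compound exposure, growth was measured. Values reflect inhibition compared with vehicle-treated cells.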

[2] = NCI Yeast Anticancer Drug Screen. Data for the wt1 strain (AID 149);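 note: 0% = growth of vehicle-treated wt1 cultures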; details: S. cerevisiae wt1 strain (SPY 50644) growth inhibition, stronger effect = higher value
Summary of the method: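 The wt1 strain was treated with compounds, and growth was compared with vehicle-treated cultures to give inhibition.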

[3] = NCI Yeast Anticancer Drug Screen. Data for the rad50EPP+ strain (AID 151);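 note: 0% = growth of vehicle-treated control cultures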; details: S. cerevisiae rad50 mutant strain, stronger effect = higher value
Summary of the method: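 Exposing the rad50EPP+ strain to each compound, growth was compared with vehicle-only cultures to give inhibition.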

[4] = NCI Yeast Anticancer Drug Screen. Data for the mgt1 strain (AID 153); details: S. cerevisiae mgt1 mutant growth inhibition, stronger effect = higher value
Summary of the method: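 Genetically defined yeast (mgt1) treated with compound; inhibition of growth expressed against vehicle-treated controls.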

[5] = NCI Yeast Anticancer Drug Screen. Data for the rad50 strain (AID 155);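 note: 0% = growth of vehicle-only cultures of the same strain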; details: S. cerevisiae rad50 strain growth inhibition, stronger effect = higher value
Summary of the method: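 Cells are treated with compound, grown, and their growth is then scored against vehicle-only cultures of the same repair-deficient yeast strain.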

[6] = NCI Yeast Anticancer Drug Screen. Data for the mec2-1 strain (AID 157); details: S. cerevisiae mec2-1 strain, stronger effect = higher value
Summary of the method: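 Readout is yeast growth inhibition, normalised to vehicle-treated controls, in the mec2-1 strain exposed to compound.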

[7] = NCI Yeast Anticancer Drug Screen. Data for the rad14 strain (AID 159);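 note: 0% = growth of vehicle-treated control cultures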; details: S. cerevisiae rad14 strain growth inhibition, stronger effect = higher value
Summary of the method: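 Readout: yeast growth inhibition, referenced to vehicle-only cultures. Strain bears a defined alteration in DNA damage repair.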

[8] = NCI Yeast Anticancer Drug Screen. Data for the sgs1 mgt1 strain (AID 161);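 note: 0% = growth of cultures given vehicle only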; details: S. cerevisiae sgs1 mgt1 strain, stronger effect = higher value
Summary of the method: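 Compounds are added to genetically altered yeast, and growth is compared with cultures given vehicle alone to give percent inhibition.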

[9] = NCI Yeast Anticancer Drug Screen. Data for the CLN2oe strain (AID 163);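 note: 0% = growth of vehicle-only control cultures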; details: S. cerevisiae CLN2oe strain, stronger effect = higher value
Summary of the method: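 Values reflect how much compound exposure reduced yeast growth, referenced to vehicle-exposed cells. Assay organism is a strain with a defined genetic change affecting cell-cycle control.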

[10] = NCI Yeast Anticancer Drug Screen. Data for the cln2 rad14 strain (AID 165);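 note: 0% = growth equal to vehicle treated cultures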; details: S. cerevisiae cln2 rad14 strain, stronger effect = higher value
Summary of the method: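 Relative to vehicle controls, growth inhibition of compound-treated cln2 rad14 yeast was recorded.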

[11] = NCI Yeast Anticancer Drug Screen. Data for the bub3 strain (AID 167); details: S. cerevisiae bub3 mutant strain, stronger effect = higher value
Summary of the method: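 Part of a panel of yeast mutants defective in DNA damage repair or cell cycle regulation. Each strain is grown with compound, and inhibition is calculated relative to solvent-treated cultures.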

[12] = NCI Yeast Anticancer Drug Screen. Data for the mlh1 strain (AID 171);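 note: 0% = growth of vehicle-treated control cultures of the same strain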; details: S. cerevisiae mlh1 strain growth inhibition, stronger effect = higher value
Summary of the method: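 Steps: expose the defined-mutant yeast strain to compound; expose a parallel culture to vehicle; measure growth; express compound effect as inhibition relative to the vehicle culture.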

[13] = NCI Yeast Anticancer Drug Screen. Data for the sgs1 strain (AID 173);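 note: 0% = growth of vehicle-only control cultures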; details: S. cerevisiae sgs1 mutant, stronger effect = higher value
Summary of the method: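 Treat defined-mutant yeast with compound; measure growth; calculate inhibition relative to vehicle-treated cells.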

[14] = NCI Yeast Anticancer Drug Screen. Data for the mlh1 rad18 strain (AID 175); details: S. cerevisiae mlh1 rad18 strain growth inhibition, stronger effect = higher value
Summary of the method: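 Test agents were incubated with a yeast strain of defined genotype (DNA damage repair defect). Inhibition of growth was derived by comparison with vehicle-exposed cultures.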

[15] = NCI Yeast Anticancer Drug Screen. Data for the rad18 strain (AID 177); details: S. cerevisiae rad18 mutant growth inhibition, stronger effect = higher value
Summary of the method: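 A genetically defined yeast mutant impaired in DNA damage repair was treated with test compounds, then its growth was measured against cultures receiving vehicle alone.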

[16] = at 5.0 µM (retest, dose inferred, filed as 0.5)
[17] = at 50.0 µM (retest, dose inferred, filed as 5.0)

Measured: growth inhibition

c1c[nH]c(CN2CCN(Cc3ncc[nH]3)CC2)n1
inactive: [1]; at 1.2 µM 0% | [2]; at 1.2 µM -1% | [2]; at 3.7 µM 7% | [3]; at 1.2 µM -3% | [3]; at 3.7 µM 3% | [4]; at 1.2 µM -6% | [4]; at 3.7 µM 2% | [5]; at 1.2 µM 4% | [6]; at 1.2 µM -5% | [6]; at 3.7 µM -1% | [6]; [16] 26% | [7]; at 1.2 µM -4% | [7]; at 3.7 µM 18% | [8]; [16] 34% | [9]; at 1.2 µM -3% | [9]; at 3.7 µM 12% | [10]; [16] -69% | [11]; at 1.2 µM -6% | [11]; at 3.7 µM 27% | [11]; [16] 1% | [12]; at 1.2 µM -5% | [12]; at 3.7 µM 37% | [13]; at 1.2 µM -2% | [13]; at 3.7 µM 17% | [14]; [16] 46% | [15]; at 1.2 µM 0% | [15]; at 3.7 µM 64%
active: [1]; at 3.7 µM 72% | [1]; at 11.0 µM 96% | [1]; at 33.0 µM 97% | [1]; at 100.0 µM 98% | [2]; at 11.0 µM 97% | [2]; at 33.0 µM 98% | [2]; at 100.0 µM 99% | [3]; at 11.0 µM 92% | [3]; at 33.0 µM 97% | [3]; at 100.0 µM 98% | [4]; at 11.0 µM 96% | [4]; at 33.0 µM 97% | [4]; at 100.0 µM 99% | [5]; at 3.7 µM 93% | [5]; [16] 89% | [5]; at 11.0 µM 97% | [5]; at 33.0 µM 97% | [5]; [17] 99% | [5]; at 50.0 µM 97.4% | [5]; at 100.0 µM 98% | [6]; at 11.0 µM 94% | [6]; at 33.0 µM 98% | [6]; [17] 98% | [6]; at 50.0 µM 97.7% | [6]; at 100.0 µM 98% | [7]; at 11.0 µM 95% | [7]; at 33.0 µM 98% | [7]; at 100.0 µM 99% | [8]; [17] 99% | [8]; at 50.0 µM 98.5% | [9]; at 11.0 µM 96% | [9]; at 33.0 µM 98% | [9]; at 100.0 µM 98% | [10]; [17] 99% | [10]; at 50.0 µM 98.7% | [11]; at 11.0 µM 97% | [11]; at 33.0 µM 97% | [11]; [17] 99% | [11]; at 50.0 µM 97.8% | [11]; at 100.0 µM 98% | [12]; at 11.0 µM 97% | [12]; at 33.0 µM 98% | [12]; at 100.0 µM 99% | [13]; at 11.0 µM 96% | [13]; at 33.0 µM 98% | [13]; at 100.0 µM 99% | [14]; [17] 98% | [14]; at 50.0 µM 98% | [15]; at 11.0 µM 96% | [15]; at 33.0 µM 98% | [15]; at 100.0 µM 98%

Source: PubChem BioAssay (NCI)
